Measured values published in PubChem BioAssay (NCI).
Compounds without any hit were thinned out: in the full panel of roughly 79,000, 15% have a hit. Unmarked numbers belong to inactive results. The source made the active and inactive calls. No stated cut-off is given here; in the data, active means growth inhibition above about 70%; inactive means the rest.

Columns and labels:
[1] = NCI Yeast Anticancer Drug Screen. Data for the rad50 strain (AID 155);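 further: 0% = growth of vehicle-only cultures of the same strain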; conditions: S. cerevisiae rad50 strain growth inhibition, stronger effect = higher value
Method in brief: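 DNA repair mutant yeast, compound exposure, growth read-out; inhibition is taken relative to vehicle.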

[2] = NCI Yeast Anticancer Drug Screen. Data for the mec2-1 strain (AID 157); conditions: S. cerevisiae mec2-1 strain, stronger effect = higher value
Method in brief: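 Cells of the genetically defined mec2-1 yeast strain are incubated with test compound. Inhibition of growth is calculated against vehicle-treated controls.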

[3] = NCI Yeast Anticancer Drug Screen. Data for the sgs1 mgt1 strain (AID 161);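 further: 0% = growth of cultures given vehicle only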; conditions: S. cerevisiae sgs1 mgt1 strain, stronger effect = higher value
Method in brief: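 Test agents were incubated with a DNA-repair-mutant yeast strain. Growth was then read and compared against vehicle-treated controls.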

[4] = NCI Yeast Anticancer Drug Screen. Data for the cln2 rad14 strain (AID 165);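 further: 0% = growth equal to vehicle treated cultures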; conditions: S. cerevisiae cln2 rad14 strain, stronger effect = higher value
Method in brief: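 The screen exposed genetically defined yeast (cln2 rad14) to test compounds and scored growth inhibition relative to vehicle-treated controls.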

[5] = NCI Yeast Anticancer Drug Screen. Data for the bub3 strain (AID 167); conditions: S. cerevisiae bub3 mutant strain, stronger effect = higher value
Method in brief: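 In this screen, a yeast mutant lacking normal mitotic checkpoint function is challenged with compound. Relative growth versus vehicle gives the inhibition value.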

[6] = NCI Yeast Anticancer Drug Screen. Data for the mlh1 rad18 strain (AID 175); conditions: S. cerevisiae mlh1 rad18 strain growth inhibition, stronger effect = higher value
Method in brief: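 Compound-treated yeast growth, normalised to vehicle controls. Strain bears defined DNA repair mutations.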

[7] = at 5.0 µM (retest, dose inferred, filed as 0.5)
[8] = at 50.0 µM (retest, dose inferred, filed as 5.0)

Row | SMILES | growth inhibition [1, 7] | growth inhibition [1, 8] | growth inhibition ([1]; at 50.0 µM) | growth inhibition [2, 7] | growth inhibition [2, 8] | growth inhibition ([2]; at 50.0 µM) | growth inhibition [3, 7] | growth inhibition [3, 8] | growth inhibition ([3]; at 50.0 µM) | growth inhibition [4, 7] | growth inhibition [4, 8] | growth inhibition ([4]; at 50.0 µM) | growth inhibition [5, 7] | growth inhibition [5, 8] | growth inhibition ([5]; at 50.0 µM) | growth inhibition [6, 7] | growth inhibition [6, 8] | growth inhibition ([6]; at 50.0 µM)
1 | C[CH2][Sn]1([CH2]C)[O]C2C(OC)OC3COC(c4ccccc4)OC3C2[O]1 (configuration not stated) | 77% (active) | 80% (active) | 18.4% | 42% | 70% (active) | 61.2% | 67% | 77% (active) | -9.95% | 68% | 40% | -21.4% | 69% | 40% | 71.8% (active) | 53% | 54% | -16.1%
2 | CN1CCN(c2ccc3nc(-c4ccc5nc(-c6ccc(N(C)CCCl)cc6)[nH]c5c4)[nH]c3c2)CC1 | 1% | 99% (active) | 98.4% (active) | -10% | 99% (active) | 98.8% (active) | -7% | 99% (active) | 98.8% (active) | 47% | 99% (active) | 98.6% (active) | -18% | 99% (active) | 98.8% (active) | -16% | 99% (active) | 98.4% (active)
3 | CC(=O)C(CN(C)Cc1ccccc1)C(c1ccccc1)c1c(O)c2ccccc2oc1=O (configuration not stated) | 26% | 26% | 68.5% | 1% | 1% | 56.2% | 24% | 24% | 71.7% (active) | -9% | -9% | 47.5% | -1% | -1% | 70.7% (active) | 11% | 11% | 76.5% (active)
4 | C[N+](C)(C)CC1Cc2ccccc2C1=O (configuration not stated) | 25% | 98% (active) | 90% (active) | 20% | 99% (active) | 93.2% (active) | 14% | 99% (active) | 92% (active) | 10% | 85% (active) | 90.5% (active) | 32% | 99% (active) | 91.5% (active) | 26% | 99% (active) | 92.5% (active)
5 | CCc1cc(C)cc2[n+]1CC=C2 | -8% | 83% (active) | 98% (active) | -5% | 95% (active) | 96.4% (active) | -5% | 98% (active) | 98.3% (active) | -1% | 92% (active) | 98.1% (active) | -2% | 87% (active) | 98% (active) | -6% | 93% (active) | 97.8% (active)
6 | CC(=O)OC[C@]12C[C@H](OC(=O)CC(C)C)C(C)=C[C@H]1OC1[C@H](O)[C@@H](OC(C)=O)[C@@]2(C)[C@@]12CO2 | 97% (active) | 98% (active) | 92.8% (active) | 98% (active) | 99% (active) | 94.4% (active) | 99% (active) | 99% (active) | 93.8% (active) | 97% (active) | 98% (active) | 91.8% (active) | 98% (active) | 99% (active) | 92.2% (active) | 97% (active) | 98% (active) | 92.6% (active)
7 | CCCCCCCCCCCCCC(=O)O[C@H]1CC[C@H](NC(=O)[C@H](OC)[C@H](O)[C@@H](O)[C@H](O)/C=C/C(C)C)C(=O)NC1 | -1% | 93% (active) | 88.1% (active) | 4% | 96% (active) | 87.4% (active) | -2% | 92% (active) | 89.5% (active) | 11% | 93% (active) | 71.5% (active) | 4% | 96% (active) | 92.2% (active) | -1% | 94% (active) | 85.6% (active)
8 | [Cl][Pt][Cl].c1ccc([AsH](CC[AsH](c2ccccc2)c2ccccc2)c2ccccc2)cc1 | 99% (active) | 99% (active) | 98.8% (active) | 99% (active) | 99% (active) | 99.4% (active) | 99% (active) | 99% (active) | 98.8% (active) | 98% (active) | 98% (active) | 98.6% (active) | 99% (active) | 99% (active) | 99.2% (active) | 99% (active) | 99% (active) | 99.2% (active)
9 | CC(C)=CCC/C(C)=C/CC/C(C)=C/Cc1c(O)c2ccccc2oc1=O | 16% | 94% (active) | 89% (active) | 5% | 97% (active) | 91.5% (active) | 7% | 95% (active) | 89.7% (active) | 29% | 96% (active) | 89.2% (active) | -11% | 95% (active) | 88.3% (active) | -21% | 98% (active) | 89.2% (active)
10 | COc1ccc([As]=[As]c2ccc(OC)cc2)cc1 (configuration not stated) | -23% | 97% (active) | 99.3% (active) | 5% | 97% (active) | 99.3% (active) | -18% | 99% (active) | 99.2% (active) | -25% | 94% (active) | 99.2% (active) | -12% | 98% (active) | 99.2% (active) | -9% | 99% (active) | 99.1% (active)
11 | O=c1ccc(N=Cc2ccc(N(CCCl)CCCl)cc2)ccc1O | 94% (active) | 93% (active) | 96.2% (active) | 92% (active) | 97% (active) | 65.4% | 97% (active) | 98% (active) | 92% (active) | 52% | 89% (active) | 35.4% | 95% (active) | 93% (active) | 93% (active) | 98% (active) | 98% (active) | 93.8% (active)
12 | [C-]#[O+].[C-]#[O+].[Mo].[N-]=Nc1ccc([N+](=O)[O-])cc1.[c-]1[c-][c-][cH-][c-]1 | -1% | 69% | 93.7% (active) | -6% | 55% | 21.3% | 2% | 86% (active) | 84.9% (active) | 9% | 26% | 8.7% | -12% | 71% (active) | 4.95% | 2% | 75% (active) | 79.3% (active)
13 | C1CCNCC1.O=C([CH-]C(=O)C(F)(F)F)c1ccc2c(c1)C(=O)c1ccccc1-2.O=C([CH-]C(=O)C(F)(F)F)c1ccc2c(c1)C(=O)c1ccccc1-2.O=C([CH-]C(=O)C(F)(F)F)c1ccc2c(c1)C(=O)c1ccccc1-2.O=C([CH-]C(=O)C(F)(F)F)c1ccc2c(c1)C(=O)c1ccccc1-2.[Eu+3] | 54% | 79% (active) | 70.3% (active) | 42% | 64% | 20.2% | 15% | 58% | 52.2% | 54% | 77% (active) | 61.5% | 34% | 71% (active) | 52.2% | 40% | 69% | 49.1%
14 | COc1ccc(C[C@H]2NC[C@H](O)[C@H]2OC(C)=O)cc1 | 34% | 99% (active) | 92.5% (active) | 29% | 99% (active) | 93.8% (active) | 27% | 99% (active) | 92.3% (active) | 43% | 99% (active) | 89.9% (active) | 27% | 99% (active) | 92.2% (active) | 51% | 98% (active) | 91% (active)
15 | C[N+](C)(C)CC1CCCC(C[N+](C)(C)C)C1O (configuration not stated) | 2% | 65% | 92.3% (active) | -3% | 46% | 43.4% | 0% | 81% (active) | 76% (active) | -5% | 39% | 6.5% | -4% | 70% (active) | 67.7% | 0% | 80% (active) | 95.2% (active)
16 | O=[N+]([O-])c1ccc2c3c(cccc13)CC2 | 15% | 86% (active) | 6.7% | 3% | 32% | 9.15% | 11% | 84% (active) | 0.9% | -1% | 48% | -4.15% | 6% | 54% | 19.9% | 25% | 90% (active) | 18.4%
17 | CC(=O)[O-].CC(=O)[O-].O=C(N/N=C/c1cc(Cl)cc(Cl)c1[OH2+])c1ccncc1.[Co+2] | 6% | 23% | 51.6% | 17% | 41% | 61.9% | 7% | 33% | 58.2% | 5% | 13% | 26.4% | 2% | 9% | 48% | 4% | 39% | 73.5% (active)
18 | COc1cc(N(CC(C)Br)CC(C)Br)ccc1N=Nc1ccccc1C(=O)O (configuration not stated) | 42% | 96% (active) | 65.2% | 26% | 95% (active) | 29.1% | 54% | 95% (active) | 32.4% | 52% | 98% (active) | 78.2% (active) | 52% | 92% (active) | 32.9% | 33% | 94% (active) | 80.2% (active)
19 | O=C1C=CC(=O)C(Cl)=C1 | 10% | 96% (active) | 92.2% (active) | 3% | 73% (active) | 96% (active) | 10% | 98% (active) | 96.2% (active) | 6% | 56% | 91.4% (active) | 16% | 97% (active) | 95% (active) | 5% | 98% (active) | 95.5% (active)
